Out of some 310,000 compounds screened, about 2,200 (0.71%) showed an effect of 50% or more. The effect is printed as a negative number. The entries come from a sample that favours strong results as a whole.
Target: human ether-à-go-go-related gene (hERG) potassium channel (human, UniProt Q12809)
Test: primary screen, population patch clamp on CHO cells stably expressing hERG; higher = less effect of the substance

Chain of human ether-à-go-go-related gene (hERG) potassium channel (Q12809 whole entry, looked up): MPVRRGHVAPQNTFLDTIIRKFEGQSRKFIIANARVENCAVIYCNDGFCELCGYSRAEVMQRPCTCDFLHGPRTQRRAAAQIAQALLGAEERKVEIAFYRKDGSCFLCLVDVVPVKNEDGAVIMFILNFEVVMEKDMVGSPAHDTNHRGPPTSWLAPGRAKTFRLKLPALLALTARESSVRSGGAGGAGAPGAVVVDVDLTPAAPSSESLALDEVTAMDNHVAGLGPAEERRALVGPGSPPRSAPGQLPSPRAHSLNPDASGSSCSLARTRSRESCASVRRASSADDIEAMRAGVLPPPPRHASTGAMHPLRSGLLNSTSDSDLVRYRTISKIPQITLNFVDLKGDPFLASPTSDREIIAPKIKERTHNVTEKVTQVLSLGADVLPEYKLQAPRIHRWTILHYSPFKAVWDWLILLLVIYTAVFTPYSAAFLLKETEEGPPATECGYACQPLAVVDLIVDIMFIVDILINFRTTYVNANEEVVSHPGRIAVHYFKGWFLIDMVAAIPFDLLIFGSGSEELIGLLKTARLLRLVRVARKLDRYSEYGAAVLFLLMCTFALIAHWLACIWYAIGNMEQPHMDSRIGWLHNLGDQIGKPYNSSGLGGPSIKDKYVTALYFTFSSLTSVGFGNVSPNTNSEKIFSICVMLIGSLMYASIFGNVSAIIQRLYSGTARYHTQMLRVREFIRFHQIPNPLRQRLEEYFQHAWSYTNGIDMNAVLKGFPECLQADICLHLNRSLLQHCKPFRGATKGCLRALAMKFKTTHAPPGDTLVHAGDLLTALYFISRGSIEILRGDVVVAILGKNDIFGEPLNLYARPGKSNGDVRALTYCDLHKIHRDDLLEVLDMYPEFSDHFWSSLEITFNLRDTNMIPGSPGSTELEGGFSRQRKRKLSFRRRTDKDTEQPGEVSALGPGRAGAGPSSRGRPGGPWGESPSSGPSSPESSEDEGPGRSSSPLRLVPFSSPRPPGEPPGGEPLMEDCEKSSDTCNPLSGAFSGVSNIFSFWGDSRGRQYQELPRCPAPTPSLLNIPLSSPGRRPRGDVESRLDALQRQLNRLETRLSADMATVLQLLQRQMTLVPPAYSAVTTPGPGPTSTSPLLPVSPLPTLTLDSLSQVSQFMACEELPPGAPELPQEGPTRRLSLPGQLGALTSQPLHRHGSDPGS

Row | SMILES | hERG current change (%, negative = inhibition) at 1uM [%]
1 | CCOc1ccccc1NC(=O)C(NCCN(C)C)c1ccccc1.O=C(O)C(=O)O (stereo not drawn) | -49.1
2 | C=CCn1c(SCC(=O)Nc2sccc2C(N)=O)nc2ccc(Cl)cc2c1=O | 1.53
3 | COc1ccc(NC2CCCN(C(=O)CSc3ccccc3)C2)cc1OC (stereo not drawn) | 4.34
4 | CCOc1cccc2sc(N(CCN(CC)CC)C(=O)c3cccc([N+](=O)[O-])c3)nc12.Cl | -44.9
5 | CCOc1ccc(C(=O)NCC(C)NC(=O)c2ccc(OCC)cc2)cc1 (stereo not drawn) | 22.5
6 | CCC(C)NCCCCOc1ccc(Br)cc1.O=C(O)C(=O)O (stereo not drawn) | -0.232
7 | NC(=O)c1nsc(C(=O)N(CC(=O)NCc2ccco2)c2ccccc2F)c1N | 1.03
8 | Cn1cccc1C(=O)NC1CCCCC1 | 5.24
9 | Cc1ccc(Cl)cc1NC(=O)c1ccc(CSc2nnnn2C)cc1 | 9.74
10 | CC(=O)Nc1ccc(S(=O)(=O)Oc2ccc(N3C(=O)C4CCCCC4C3=O)cc2)cc1 (stereo not drawn) | 15.5
11 | COc1ccc(C2C(C(=O)N3CCN(c4ccccn4)CC3)CC(=O)N2c2ccc(OC)cc2)cc1 (stereo not drawn) | -50.6
12 | O=C(CN1CCN(S(=O)(=O)N2CCCCC2)CC1)Nc1ccc(Br)cc1 | 2.87
13 | CCS(=O)(=O)N1CCN(Cc2ccc([N+](=O)[O-])cc2)CC1.O=C(O)C(=O)O | 9.38
14 | Cl.O=C(c1cccc(S(=O)(=O)N2CCCCC2)c1)N1CCN(Cc2ccccc2)CC1 | 6.64
15 | CCOC(=O)C(C)Sc1nc2c(c(=O)[nH]c(=O)n2C)n1CCc1ccccc1 (stereo not drawn) | -5.6
16 | Cc1ccc2c(CN3CC(C)CC(C)C3)cc(=O)oc2c1C (stereo not drawn) | 9.29
17 | CC(C)C(C)NC(=O)CSc1nnc(-c2c[nH]c3ccccc23)o1 (stereo not drawn) | 4.32
18 | COC(=O)c1cc(NC(=O)C2(S(=O)(=O)c3ccc(C)cc3)CC2)cc(C(=O)OC)c1 | 0.157
19 | CCC(=O)Nc1cccc(C(=O)Nc2nccs2)c1 | 8.98
20 | Cc1c(NC(=O)c2cccc(-c3cc4ccccc4oc3=O)c2)cccc1-c1nc2ncccc2o1 | 12.7
21 | C=CCNC(=O)CN1CCC(n2nnc3cc(C(F)(F)F)ccc32)CC1 | -0.772
22 | Cc1ccc(NC(=O)CSc2nnc(-c3cccnc3)n2CCN2CCCCC2)cc1 | -53.7
23 | CCC(=O)Nc1ccc2c(c1)nc(CCN1CCC(C)CC1)n2C | 12.3

Row | SMILES | hERG current change (%, negative = inhibition) at 1uM [%]
24 | CCC(=O)c1ccc(OCC(O)CN2CCOCC2)cc1 (stereo not drawn) | 17.8
25 | CC(Oc1ccc(Cl)cc1)C(=O)OCC(=O)Nc1ncc(Cl)cc1Cl (stereo not drawn) | 3.29
26 | O=[N+]([O-])c1cccc(/C=N/NC2=NCCCCC2)c1 | -70.9
27 | C=CCn1c(SCC(=O)Nc2ccc(C(=O)OC(C)C)cc2)nnc1-c1cccs1 | 9.31
28 | Cc1cc2cc(C(c3nnnn3Cc3ccco3)N3CCCCC3)c(=O)[nH]c2cc1C (stereo not drawn) | 6.29
29 | O=C(NCCCCO)C(F)(F)C(F)(F)C(F)(F)C(=O)NCCCCO | 14.4
30 | CN1CCN(c2nc(Nc3ccc(O)cc3)nc3ccccc23)CC1.Cl | -1.34
31 | Cc1c(C)c2ccc(OCC(=O)NCCCn3ccnc3)c(C)c2oc1=O | -11.1
32 | COC(=O)CNS(=O)(=O)c1ccc(C)cc1 | 11.1
33 | O=c1nc2ccccc2c2n1CC(CN1CCN(c3ccccc3F)CC1)N2 (stereo not drawn) | -20.7
34 | COc1cccc(CN2C(=NC(=O)C3CC3)SC3CS(=O)(=O)CC32)c1 (stereo not drawn) | 14.8
35 | O=C1CC(N2CCN(C/C=C/c3ccccc3)CC2)C(=O)N1Cc1cccs1 (stereo not drawn) | -50.8
36 | CCOC(=O)N1CCN(c2cc(=O)n(-c3ccc(C)cc3)c(=O)[nH]2)CC1 | -8.88
37 | Cc1cccc(C)c1N(CC(=O)N1CCCC1)S(C)(=O)=O | 16.2
38 | Cc1cc(C=C(C#N)C#N)ccc1N1CCCC1 | -68.6
39 | O=C1CCN(Cc2ccccc2)CCN1[C@H](COc1ccccc1)c1ccccc1 | 2.66
40 | CCN(CC)CC(=O)Nc1ccc(Cl)cc1C(=O)c1ccccc1 | 6.87
41 | COc1ccccc1CNC(=O)CSc1nc2ccccc2c(=O)n1CCCN1CCOCC1 | -6.17
42 | Cc1sc2nc(CN3CCOCC3)nc(NS(=O)(=O)c3ccc4c(c3)OCCO4)c2c1C | 13.1
43 | COc1ccc(C(=O)NC(=S)N2CC(C)OC(C)C2)cc1OC (stereo not drawn) | 7.44
44 | CN(Cc1cccc2cnccc12)C(=O)CCc1nnc(CCc2ccccc2)o1 | -5.46
45 | COc1ccc(F)cc1C(=O)C1CCCN(Cc2c[nH]c3ccccc23)C1 (stereo not drawn) | -18.6
46 | CCOc1ccc(CN2CCN(Cc3cnc(-c4ccccc4)s3)CC2CCO)cc1 (stereo not drawn) | -90.1

Row | SMILES | hERG current change (%, negative = inhibition) at 1uM [%]
47 | Cc1ccc(OCCC(=O)OCC(=O)NC(=O)NC2CCCCC2)cc1 | 14.2
48 | CCCCN(C(=O)c1ccc(C)c(S(=O)(=O)N2CCOCC2)c1)c1c(N)n(CC(C)C)c(=O)[nH]c1=O | -57.9
49 | COc1ccc(N2CCN(CC(O)COc3ccc(C)cc3C)CC2)cc1.Cl (stereo not drawn) | -54.6
50 | N/C(Cc1ccc([N+](=O)[O-])cc1)=N\OC(=O)c1ccc(Br)cc1 | -3.44
51 | O=C(NCC1CCN(Cc2ccccc2Cl)CC1)Nc1cccc(Cl)c1 | -62.3
52 | CC(c1cccs1)N(Cc1ccco1)C(=S)Nc1ccccc1Cl (stereo not drawn) | 11.9
53 | CCOC(=O)c1ccc(S(=O)(=O)N2CCN(CC(O)COc3cccc(C(C)=O)c3)CC2)cc1.O=C(O)C(=O)O (stereo not drawn) | 10
54 | COc1ccc(C(=O)N2CCCC(Nc3ccc(C)c(C)c3)C2)cc1 (stereo not drawn) | -0.108
55 | Cc1ccc(-n2c(SCC(=O)NC3CCCCC3)nc3c(c2=O)SCC3)cc1 | 9.81
56 | O=C(NCCCN1CCCC1=O)C1CCN(S(=O)(=O)c2cccc(C(F)(F)F)c2)CC1 | 23.6
57 | Cc1[nH]nc2c1C(c1ccccc1F)CC(=O)N2 (stereo not drawn) | -1.84
58 | CSc1nnc2c3cc(F)ccc3n(Cc3ccccc3)c2n1 | 7.64
59 | CCc1ccccc1NC(=O)CCNS(=O)(=O)c1cc(Br)cnc1N | 0.979
60 | C=CCOC(=O)C1=C[C@H](c2ccc(C(F)(F)F)cc2)C[C@H](OCCCCO)O1 | 9.6
61 | CCCCn1c(N)c(N(CC(C)C)C(=O)c2cccc(S(=O)(=O)N3CCCCCC3)c2)c(=O)[nH]c1=O | 4.52
62 | O=C1CCCCCCC1Sc1ccccc1[N+](=O)[O-] (stereo not drawn) | 3.82
63 | O=C(NCCN1CCOCC1)c1cccc(Cl)c1 | 2.76
64 | O=C(c1ccc2c(c1)OCCO2)N1CCN(c2ccc([N+](=O)[O-])cc2)CC1 | 1.16
65 | COc1ccc(CCNCC(O)COc2cccc(Br)c2)cc1OC (stereo not drawn) | -39.5
66 | CCOc1ccc(CN2CCN(C3CCSCC3)CC2CCO)cc1 (stereo not drawn) | -76.2
67 | O=C(O)C(=O)O.c1ccc(-c2ccccc2OCCCCN2CCCCCC2)cc1 | -48.2
68 | COCCCNC(=O)c1ccc(OC)c(OC2CCN(C(C)C)CC2)c1 | 14.6
69 | COc1cc(C(=O)N2CCN(C/C=C/c3ccccc3)CC2)cc(OC)c1OC | -2.2

Row | SMILES | hERG current change (%, negative = inhibition) at 1uM [%]
70 | O=C(Nc1ccnn1C1CCN(C/C=C/c2ccccc2)CC1)c1ccccc1Cl | -92.1
71 | COCc1cc(=O)[nH]c(Nc2nc(C)c3cc(OC)ccc3n2)n1 | 10
72 | COCCn1c(C)cc(C(=O)CSc2nc(C)c(C)c(C)n2)c1C | 9.29
73 | O=S(=O)(NCC(c1cccnc1)N1CCN(Cc2ccccc2)CC1)c1ccccc1 (stereo not drawn) | -52.4
74 | CN(C)[C@@H]1CCC[C@H]1OC(=O)C(c1ccccc1)c1ccccc1 | -40.2
75 | CN1N=C(C(=O)NC2CCCc3c2cnn3-c2ccc(F)cc2F)CCC1=O (stereo not drawn) | 6.91
76 | Cc1ccc(Nc2nc(N)nc(CN3CCc4ccccc4C3)n2)cc1 | -31.5
77 | COc1ccc(CC(O)CC2c3c(cc4c(c3OC)OCO4)CCN2C)cc1.Cl (stereo not drawn) | -51.8
78 | Cc1cccc2sc(N(CCCN(C)C)C(=O)c3nc4ccccc4s3)nc12.Cl | 3.73
79 | O=C(CCC(=O)Nc1ccccc1)NNC(=O)CCc1ccccc1 | 13.6
80 | COc1cc(NC(=O)c2ccccc2F)c(OC)cc1NC(=O)CN1CCCCC1.Cl | 1.58
81 | COc1ccc(CC(=O)Nc2ccc(OC(C)=O)cc2C(=O)O)cc1 | -3.47
82 | Cc1nc(N2CCN(S(=O)(=O)c3ccccc3)CC2)c2cc(-c3ccccc3)sc2n1 | 2.54
83 | CO/N=C/C=C1/N(C)c2ccccc2C1(C)C | 12.5
84 | O=C(Cc1ccccc1)N1CCN(S(=O)(=O)c2ccc([N+](=O)[O-])cc2)CC1 | -24.6
85 | CCN1CCN(S(=O)(=O)c2cc(OC)ccc2OC)CC1 | 19
86 | COc1ccc2c(c1)[nH]c1c(=O)n(CCN3CCCC3)cnc12 | -17.4
87 | O=C(c1cccc(S(=O)(=O)NCc2ccccc2)c1)N1CCCCC1 | 9.32
88 | O=[N+]([O-])c1ccc(C(O)CN2CCN(C/C=C/c3ccccc3)CC2)cc1 (stereo not drawn) | -85.5
89 | CCOC(=O)c1cnc2c(OC)cccc2c1Oc1ccccc1 | 11
90 | O=C(CCCN1CCC(C(=O)c2ccc(F)cc2)CC1)c1ccc(F)cc1 | -86.2
